SMILES strings stand for the structures. Read-outs that look alike come from different tables or passages of the source.

Set-up in all cases: species or system human, MV4-11 + K-562 + COLO205 + SK-N-BE2 + OVCAR-8
Test [1] deals with CDK16. The note with it: read-out: apparent Kd, n = 1.
The subject of test [2] is FN3KRP. Particulars: read-out: apparent Kd, n = 1.
Test [3] has as its system T1, DJA1.
T1 construct: gene DNAJA1
Particulars: read-out: apparent Kd, n = 1.

Test [4] relates to ACAD8. The note with it: read-out: apparent Kd, n = 1.
Test [5] deals with DDR2. Particulars: read-out: apparent Kd, n = 1.
The subject of test [6] is JAK2. Particulars: read-out: apparent Kd; compound concentrations:100 nM and 1000 nM (sheet 'Samples'); n = 1.
The test system of test [7] is AKT1. The note with it: read-out: apparent Kd, n = 1.
Test [8] relates to CDK17. Particulars: read-out: apparent Kd, n = 1.
Test [9] has as its system RIOK2. The note with it: read-out: apparent Kd, n = 1.
In test [10] the test system is MAPK9. Particulars: read-out: apparent Kd, n = 1.
Test [11] concerns FLT4. Particulars: read-out: apparent Kd, n = 1.
The test system of test [12] is TGFBR1. The note with it: read-out: apparent Kd; compound concentrations: 100 nM and 1000 nM (sheet 'Samples'), CATDS: 4.6246179171744603E-2; n = 1.
Test [13] relates to MAP2K5. Particulars: read-out: apparent Kd; compound concentrations: 100 nM and 1000 nM (sheet 'Samples'), CATDS: 9.4548103744077197E-2; n = 1.
Test [14] deals with CDKL5. Particulars: read-out: apparent Kd; compound concentrations:100 nM and 1000 nM (sheet 'Samples'); n = 1.
The mark [15] stands for this setting: compound concentrations:100 nM and 1000 nM (sheet 'Samples').

Regarding `Cn1cc(C2=C(c3ccccc3[N+](=O)[O-])C(=O)NC2=O)c2ccccc21` [RO0317753-000], the potency estimated from few doses in test [1] (compound concentrations: 100 nM and 1000 nM (sheet 'Samples'), CATDS: 7.8370889513180206E-2) was 1.34 µM; in test [2] (compound concentrations: 100 nM and 1000 nM (sheet 'Samples'), CATDS: 8.17359273490917E-2), 1.13 µM.

With `Cc1ccc(CC(=O)N2CCc3cc(-c4cn(C)c5ncnc(N)c45)ccc32)cc1` [GSK2634758A], the potency estimated from few doses in [3] (compound concentrations: 100 nM and 1000 nM (sheet 'Samples'), CATDS: 0.16738098836047199) is 1.4 µM; in test [2] (compound concentrations: 100 nM and 1000 nM (sheet 'Samples'), CATDS: 0.17784341210851801), 1.24 µM.

In the case of `Cc1ccc(-n2nc(C(C)(C)C)cc2NC(=O)Nc2ccc(OCCN3CCOCC3)cc2)cc1` [BIRB0876BS], the potency estimated from few doses was 2.1 µM in [4] (setting [15]), 1.14 µM in test [5] (setting [15]) and 0.748 µM in [6].

For the compound `CS(=O)(=O)c1ccc(-c2nc3n(c2-c2ccncc2)CCC3)cc1` [SKF-105942], the potency estimated from few doses is 1.4 µM in test [4] (compound concentrations: 100 nM and 1000 nM (sheet 'Samples'), CATDS: 0.13672361229607899); 1.7 µM in test [3] (compound concentrations: 100 nM and 1000 nM (sheet 'Samples'), CATDS: 0.12627731400414099).

On to `Fc1cccc(COc2ccc(Nc3ncncc3C#Cc3ccccc3)cc2Cl)c1` [GW651576X], for which the potency estimated from few doses was 1.74 µM in [4] (compound concentrations: 100 nM and 1000 nM (sheet 'Samples'), CATDS: 5.0604868868818903E-2); 2.13 µM in test [7] (compound concentrations: 100 nM and 1000 nM (sheet 'Samples'), CATDS: 4.6282631455897803E-2); 2.29 µM in test [8] (compound concentrations: 100 nM and 1000 nM (sheet 'Samples'), CATDS: 4.4959210496165199E-2); 1.04 µM in test [3] (compound concentrations: 100 nM and 1000 nM (sheet 'Samples'), CATDS: 6.6379654075199995E-2); 1.51 µM in [9] (compound concentrations: 100 nM and 1000 nM (sheet 'Samples'), CATDS: 5.4268483350181501E-2).

`NC(=O)c1sc(-n2cnc3ccc(C(F)(F)F)cc32)cc1OCc1ccccc1Br` [GW853606X]: the potency estimated from few doses in [6] is 0.419 µM.

Take `COc1ccc(COc2ccc(Cc3cnc(N)nc3N)cc2OC)cc1` [GW632580X]: the potency estimated from few doses in test [4] (setting [15]) is 1.64 µM.

`COc1cc(N2CCN(C(C)C)CC2)ccc1Nc1nc(Nc2cccc(F)c2C(=O)O)c2cc[nH]c2n1` [GSK1819799A]: the potency estimated from few doses is 1.94 µM in test [7] (compound concentrations: 100 nM and 1000 nM (sheet 'Samples'), CATDS: 4.312239107291E-2); 2.17 µM in [8] (compound concentrations: 100 nM and 1000 nM (sheet 'Samples'), CATDS: 4.1653075396407099E-2); 2.22 µM in test [3] (compound concentrations: 100 nM and 1000 nM (sheet 'Samples'), CATDS: 4.1353934999492699E-2); 0.0745 µM in [10] (compound concentrations: 100 nM and 1000 nM (sheet 'Samples'), CATDS: 0.24378772023950801).

For `COc1cccc(C2=C(c3cn(C)c4c(C)cccc34)C(=O)NC2=O)c1` [RO3301012-000], the potency estimated from few doses in test [2] (compound concentrations: 100 nM and 1000 nM (sheet 'Samples'), CATDS: 0.113294190935364) was 1.3 µM.

On to `COc1ccc(S(=O)(=O)NC2CCN(c3cc(C)nc(Nc4cccc(C#N)c4)n3)CC2)cc1.O=C(O)C(F)(F)F` [GSK1653539A], for which the potency estimated from few doses in test [2] (compound concentrations: 100 nM and 1000 nM (sheet 'Samples'), CATDS: 0.40384988174316899) was 0.91 µM.

As for `COc1ccc(C2=C(c3cn(C)c4ccccc34)C(=O)NC2=O)cc1OC` [RO3206363-000], the potency estimated from few doses in test [7] (compound concentrations: 100 nM and 1000 nM (sheet 'Samples'), CATDS: 7.5592220710657507E-2) was 0.18 µM; in test [3] (compound concentrations: 100 nM and 1000 nM (sheet 'Samples'), CATDS: 3.2513241063347201E-2) it was 1.71 µM; in [11] (compound concentrations: 100 nM and 1000 nM (sheet 'Samples'), CATDS: 3.2229986541726797E-2), 1.77 µM; in [10] (compound concentrations: 100 nM and 1000 nM (sheet 'Samples'), CATDS: 8.8329407260920895E-2), 0.133 µM.

In the case of `CCS(=O)(=O)c1ccc(OC)c(Nc2ncc(-c3cccc(F)c3)o2)c1` [GW621970X_KCGS], the figures for the potency estimated from few doses in [4] (setting [15]) and in test [11] (setting [15]) were 2.33 µM and 0.574 µM, respectively.

For the compound `COc1ccc(Nc2nccc(N3CCC(NC(=O)Nc4cccc(OC)c4)C3)n2)cc1` (stereo not drawn) [GSK1379742A], in test [4] (compound concentrations: 100 nM and 1000 nM (sheet 'Samples'), CATDS: 0.11167502777980801), the potency estimated from few doses was 2.09 µM.

Turning to `Cl.Oc1ccc2ncnc(Nc3ccc(OCc4ccccc4)cc3)c2c1` [GI262866A], the potency estimated from few doses in test [2] (setting [15]) was 0.762 µM.

With `COc1cc(F)c(F)c(F)c1C(=O)c1cnc(NC2CCN(S(C)(=O)=O)CC2)nc1N` [RO4600703-000], the potency estimated from few doses in test [1] (setting [15]) is 0.051 µM; in test [8] (setting [15]) it was 0.0773 µM; in test [2] (setting [15]), 0.549 µM.

As for `COc1ccc(-c2nn3ncccc3c2-c2ccnc(Nc3ccc4c(c3)OCCO4)n2)cc1` [GW827106X], the potency estimated from few doses in test [5] (compound concentrations: 100 nM and 1000 nM (sheet 'Samples'), CATDS: 4.9498926543833199E-2) was 1.52 µM; in [10] (compound concentrations: 100 nM and 1000 nM (sheet 'Samples'), CATDS: 4.4079434043462103E-2), 2.07 µM; in test [12], 1.81 µM.

As to `COc1ccccc1C(=O)c1cnc(NC2CCN(S(C)(=O)=O)CC2)nc1N` [RO4514610-000], the potency estimated from few doses in test [1] (setting [15]) is 0.721 µM; in test [8] (setting [15]), 0.732 µM.

Turning to `Cc1ccc(NC(=O)Nc2ccccc2)cc1-c1ccc(C(=O)Nc2ccncc2)cc1` [GSK1398471A], the potency estimated from few doses was 2.18 µM in [4] (compound concentrations: 100 nM and 1000 nM (sheet 'Samples'), CATDS: 9.6825044114723993E-2); 2.35 µM in test [13].

For `CC(=O)Nc1ccc2c(C3=C(c4cn(C)c5ccccc45)C(=O)NC3=O)cn(C)c2c1` [RO0317596-000], the potency estimated from few doses in test [2] (compound concentrations: 100 nM and 1000 nM (sheet 'Samples'), CATDS: 0.121909442798699) is 1.25 µM.

For `NS(=O)(=O)c1cccc(-c2ccc3nccc(-c4cccc(S(N)(=O)=O)c4)c3c2)c1` [GW867253X], the potency estimated from few doses in [4] (compound concentrations: 100 nM and 1000 nM (sheet 'Samples'), CATDS: 0.48469015722886899) is 2.11 µM.

On to `Cn1cc(C2=C(c3cccc([N+](=O)[O-])c3)C(=O)NC2=O)c2ccccc21` [RO0317474-000], for which the potency estimated from few doses in [2] (compound concentrations: 100 nM and 1000 nM (sheet 'Samples'), CATDS: 0.16649901321048899) was 1.07 µM.

In the case of `Cc1ccc(NC(=O)c2ccc(Cl)cc2)cc1-c1ccc(C(=O)Nc2ccncc2)cc1` [GSK1398467A], in [2] (compound concentrations: 100 nM and 1000 nM (sheet 'Samples'), CATDS: 0.20437737337719999), the potency estimated from few doses is 1.18 µM.

`Cn1cc(C2=C(c3cn(CCCCCO)c4ccccc34)C(=O)NC2=O)c2ccccc21` [RO0318053-000]: in [2] (compound concentrations: 100 nM and 1000 nM (sheet 'Samples'), CATDS: 0.23703756302713999), the potency estimated from few doses was 0.0699 µM.

Turning to `NC(=O)c1cccnc1COc1cc(-c2ccc(N3CCOCC3)nc2)cc2ncccc12` [BI01125081], the potency estimated from few doses is 1.93 µM in test [4] (setting [15]), 2.24 µM in test [5] (setting [15]) and 1.43 µM in test [3] (setting [15]).

`Nc1c(C(=O)c2ccccc2)cnn1-c1ccc(F)cc1` [RO1151246-000]: the potency estimated from few doses in test [4] (setting [15]) is 1.76 µM; in test [7] (setting [15]), 1.46 µM; in [14] it was 0.997 µM; in [9] (setting [15]), 1.7 µM.

For `Fc1ccc(-c2ncn(C3CCNCC3)c2-c2ccnc(Oc3ccc4c(c3)OCO4)n2)cc1` [SB-250715], the potency estimated from few doses in test [4] (setting [15]) is 1.57 µM; in test [7] (setting [15]), 2.33 µM; in [1] (setting [15]), 2.36 µM; in test [10] (setting [15]), 1.26 µM; in test [9] (setting [15]) it was 1.92 µM.

Turning to `Cl.Fc1cccc(COc2ccc(Nc3ncnc4cc(-c5ccc[nH]5)sc34)cc2Cl)c1` [GW693881A], the potency estimated from few doses in test [2] (compound concentrations: 100 nM and 1000 nM (sheet 'Samples'), CATDS: 0.20216809637719099) is 0.791 µM.

With `Fc1ccc(-c2nn3ccccc3c2-c2ccncc2)cc1` [GW434756X], the potency estimated from few doses was 1.24 µM in test [3] (compound concentrations: 100 nM and 1000 nM (sheet 'Samples'), CATDS: 6.7999729986940594E-2); 1.42 µM in test [10] (compound concentrations: 100 nM and 1000 nM (sheet 'Samples'), CATDS: 6.4345745846517005E-2).

Source of the values: PMC11062922 (Nature Chemical Biology, 2023).
